An excerpt weighted towards active compounds, which were near 21% of everything screened.
Cycloheximide cs – counter-screen hit for Shiga toxin inhibitors, cycloheximide; cell reporter, cycloheximide protein synthesis inhibition counterscreen; max response, %; hit rate 12% among 300,000; AID 2314; in the data active = max response mostly above about 13%, no sharp cut-off; inactive = mostly below about 14%; note: read at 38.3 µM for the half of the compounds with a filed dose; 0% is about no effect
Pf growth 48h – P. falciparum growth inhibition at 48 hours (one generation); hit rate 5.9% among 310,000; Potency, µM (titrated, usually from 28.7 µM), inactives show at the top dose activity change, negative = inhibition, most hits filed as inhibitors; P. falciparum luciferase growth in erythrocytes, 48 h; AID 504832; note: potency is the fitted concentration of half-maximal effect; % is set by controls: 0 for no effect and ±100 for the full control effect
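Luciferase-expressing P. falciparum in infected erythrocytes (2% hematocrit, 0.1% parasitemia final) in RPMI 1640/0.5% Albumax were exposed to compound for 48 hours at 37 C, 5% CO2; growth read as luminescence.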
FBPA Giardia inh – blocks Giardia fructose-bisphosphate aldolase activity; A8B2U2; purified Giardia FBPA; Potency, µM (top dose mostly 59.6 µM), without a hit: top-dose activity, negative = inhibition, actives largely listed as inhibitors; hit rate 0.71% among 290,000; AID 2451; note: potency is the fitted concentration of half-maximal effect; % is set by controls: 0 for no effect and ±100 for the full control effect; nearly all actives have a fitted effect of over 55% in size
Target sequence (A8B2U2 whole entry, looked up): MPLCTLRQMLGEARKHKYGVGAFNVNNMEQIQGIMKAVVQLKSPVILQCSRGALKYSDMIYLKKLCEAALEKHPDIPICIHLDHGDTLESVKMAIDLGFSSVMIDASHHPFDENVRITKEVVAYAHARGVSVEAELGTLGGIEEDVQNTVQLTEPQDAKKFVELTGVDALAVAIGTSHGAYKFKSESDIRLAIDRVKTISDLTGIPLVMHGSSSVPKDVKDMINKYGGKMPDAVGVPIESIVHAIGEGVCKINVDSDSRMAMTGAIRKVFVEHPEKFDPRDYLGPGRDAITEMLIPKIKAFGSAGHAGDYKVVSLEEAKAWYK
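Giardia FBPA (40 nM reagent) was preincubated 10 min at RT with compound (up to 57.5 uM final), then substrate plus GAPDH/TPI/NAD/arsenate coupling system with diaphorase/resazurin was added; resorufin fluorescence (525/598 nm) was read after 20 min.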
Shiga toxin inh – blocks Shiga toxin action in Vero cells | Vero cells, Shiga toxin protein synthesis inhibition reporter | inhibition, % at 38.7 µM | hit rate 9.2% among 290,000 | AID 2315; in the data active = inhibition mostly above about 28%, no sharp cut-off; inactive = mostly below about 43%; note: 0% is about no effect
NS1 function inh – influenza NS1 inhibition | Potency, µM (top dose mostly 46.1 µM), inactives show at the top dose activity, positive = more growth | hit rate 0.4% among 270,000; calls by dose curve; note: potency is the fitted concentration of half-maximal effect; actives are rising curves; nearly all actives have a fitted effect of over 50% in size
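In this qHTS, NS1 from influenza A is expressed in budding yeast, where it slows growth. Cells are switched from glucose to 2% galactose medium (pH 6.0, -URA), treated with compound, and growth recovery is read at OD600.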
Pf growth 96h – P. falciparum growth inhibition at 96 hour, primary screen for plastid delayed-death inhibitors; P. falciparum luciferase reporter growth, 96 h; Potency, µM (series often up to 28.7 µM), inactives show at the highest dose activity change, negative = inhibition, actives largely listed as inhibitors; hit rate 6.9% among 320,000; AID 504834; note: potency is the fitted concentration of half-maximal effect; % is set by controls: 0 for no effect and ±100 for the full control effect
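Cell-based qHTS: luciferase-tagged P. falciparum in erythrocytes (2% hematocrit, 0.05% parasitemia final) incubated with compounds for 96 hours, 37 C, 5% CO2; luciferase detection reagent then added and luminescence measured.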
* marks the source's active call; other numbers are inactive results; ? = inconclusive; / = no result shown; + = active, no number; [ ] = dose if it differs, or a comment. Unless noted, calls come from the whole dose curve; as a rule, active = well fitted curve in the direction sought with a large enough effect; inconclusive = small, poorly fitted or top-dose-only effect, or another doubt; inactive = no such curve, though single readings can be large; an effect the other way counts as inactive or inconclusive.

SMILES | Cycloheximide cs | Pf growth 48h | FBPA Giardia inh | Shiga toxin inh | NS1 function inh | Pf growth 96h
Cc1cccnc1CCNC(=O)CCc1nnc(CCc2ccccc2)o1 | 9 | 3% | -1% | 7 | 4% | ?
COc1ccc(CCNC(=O)CSc2nc3ncccc3[nH]2)c(OC)c1 | -3 | -3% | / | -4 | -2% | ?
CCCOc1ccc(C(=O)N2CCCc3ccccc32)cc1 | 15* | ? | 2% | 19 | -95% | /
CCN(c1ccc(OC)cc1)S(=O)(=O)c1csc(C(=O)N2CCCC2)c1 | 15 | ? | 23% | -4 | -9% | 9%
COC(=O)c1c(NC(C)=O)sc(C(=O)Nc2ccccc2)c1C | 10 | 30% | -21% | 28 | -3% | -1%
COc1ccc(OC)c(C(O)C2CCCCN2)c1 (stereo unspecified) | -5 | ? | -19% | / | 1% | 3.3µM*
N/C(=N\OC(=O)CSc1ccccc1)c1ccccn1 | 79* | 90% | / | 99* | -1% | ?
O=C(N/C(=C\c1ccco1)C(=O)N1CCOCC1)c1ccccc1Cl | -5 | 10% | -17% | -16 | -10% | ?
Cc1cc2nc(-c3ccc[nH]c3=O)n(Cc3ccccc3F)c2cc1C | 38* | 13% | 6% | 43* | 1% | 50%
Nc1ccc(C(=O)OCC(=O)Nc2cc([N+](=O)[O-])ccc2F)cc1 | 12* | 15% | 0% | -9 | 3% | 16%
CCCN(CCC)CC(C)(C)NS(=O)(=O)c1ccc(Cl)cc1 | -3 | 9% | ? | -6 | 7% | 8%
COc1ccc(-c2cc(=O)c3c(O)c(OC)c(O)cc3o2)cc1 | 37* | 189% | 3% | 45* | -45% | 410%
COc1ccccc1-c1cc(Nc2ccn[nH]2)ncn1 | / | / | -3% | / | / | /
Oc1ccccc1-c1cc(C(F)(F)C(F)F)[nH]n1 | 22* | ? | -1% | 28* | -24% | 16%
O=C(Nc1cccc(Cl)c1)N1CCCCCC1 | 15* | 31% | -6% | 23 | -19% | ?
Cc1ccc(CCNC(=O)c2cc(-c3ccncc3)nc3ccc(S(=O)(=O)N4CCOCC4)cc23)cc1 | 5 | ? | 7% | -14 | 6% | -26%
O=C(O)/C=C/C(=O)Nc1ccc2c(c1)C(=O)c1ccccc1C2=O | 62* | 29% | -2% | 135* | -7% | 12%
Cc1ccc(NC(=O)COC(=O)C2=NN(c3ccccc3)C(=O)CC2)c(Br)c1 | / | 36% | / | / | / | 5%
O=C(NCCCCNC(=O)c1ccccc1F)c1ccccc1F | -4 | -4% | -5% | -4 | 4% | ?
Cn1c(=O)c2c(ncn2Cc2ccc(Cl)cc2)n(C)c1=O | -3 | 0% | 1% | -17 | 3% | 7%
O=C(COc1ccccc1Cl)Nc1ccc2c(c1)OCCO2 | 45* | 136% | -3% | 87* | -60% | -18%
Cc1sc2nc(CSC(C)C(=O)Nc3cc(S(C)(=O)=O)ccc3Cl)[nH]c(=O)c2c1C (stereo unspecified) | / | 2% | / | / | / | ?
Cn1cc(/C=N/NC(=O)c2ccccc2O)c2ccccc21 | 25* | ? | 11% | 53 | -64% | 82%
CCS(=O)(=O)N1N=C(c2cccs2)CC1c1cc2cc(C)ccc2nc1Cl (stereo unspecified) | 32* | ? | -6% | 58 | 17% | ?
Cc1ccc(S(=O)(=O)N(C)c2ccc(OCC(=O)NCC3(N(C)C)CCCCC3)cc2)cc1 | / | 9.3µM* | / | / | / | 9.3µM*
SMILES | Cycloheximide cs | Pf growth 48h | FBPA Giardia inh | Shiga toxin inh | NS1 function inh | Pf growth 96h
COc1cc(CN2CCCC(CO)(Cc3cccc(Cl)c3)C2)cc2c1OCO2 (stereo unspecified) | -4 | ? | -1% | -10 | 10% | 78%
COC(=O)c1cccc(C23CC4(C2)[C@H](CN(C)[C@@H]4c2ccccc2)C3c2ccc(C(F)(F)F)cc2)c1 (stereo partly specified) | 3 | 9.3µM* | -3% | -5 | 7% | ?
CN(C)C1C(=O)C(C(N)=O)C(=O)C2(O)C(=O)C3C(=O)c4c(O)ccc(Cl)c4C(O)C3CC12 (stereo unspecified) | -3 | / | ? | -19 | / | /
CC(=O)N1CCc2cc(S(=O)(=O)CCC(=O)Nc3ccc4c(c3)OCCO4)ccc21 | 12* | 10% | -2% | 27 | 4% | ?
COc1ccc(/C=N/NC(=O)c2[nH]ncc2Br)c(OC)c1 | 38* | 21% | 16% | 68* | 7% | 28%
Cc1ccsc1/C=C1/SC(N2CCOCC2)=NC1=O | 21 | ? | 0% | 42 | -9% | 8%
COc1ccc(C2C(CC(=O)O)=C(O)C(=O)N2c2ccccc2)cc1 (stereo unspecified) | 28* | 14% | -2%[12.9 µM] | 38* | ? | ?
O=C(Nc1ccc2c(c1)OCO2)Oc1ccccc1 | 38* | 100% | -13% | 76* | -12% | -23%
O=C(Nc1ccccc1)N1CCC(C(=O)N(Cc2ccco2)Cc2cccs2)CC1 | 5 | ? | 6% | 12 | -8% | 1.7µM*
CCc1ccc(N2CC(C(=O)Nc3nnc(CC)s3)CC2=O)cc1 (stereo unspecified) | -5 | / | 9% | -10 | -1% | 23%
Cc1noc(C)c1COc1ccccc1C(=O)NC(C)c1ccc(Cl)cc1 (stereo unspecified) | / | 13µM* | / | / | / | 5.2µM*
Cc1ccc2c(cnn2C(=O)CCC(=O)NCc2cccc(Cl)c2)c1 | -1 | 6% | 5% | -1 | 0% | 40%
CCOc1ccc(C(=O)C(CN2CCOCC2)c2ccccc2)cc1 (stereo unspecified) | -3 | ? | -12% | 15 | -63% | ?
Cc1coc2c(C)c3oc(=O)c(CCC(=O)NCCC(=O)O)c(C)c3cc12 | -4 | 34% | 8% | 3 | 8% | 69%
Cn1c(C(=O)Nc2ccc3c(c2)OCO3)cc2sccc21 | 39 | -9% | ? | 92* | -65% | /
COCCn1nnnc1C(c1cccs1)N1CCN(c2ccccc2)CC1 (stereo unspecified) | -1 | -16% | 2% | -8 | -11% | ?
C=CCOCC(O)Cn1c(N2CCCC2)nc2c1c(=O)[nH]c(=O)n2C (stereo unspecified) | -3 | 5% | 0% | -2 | 12% | 6.6µM*
O=C(C(=O)N1CCN(c2ccc([N+](=O)[O-])cc2)CC1)c1cn(CC(=O)N2CCOCC2)c2ccccc12 | -3 | 82% | / | -13 | -12% | ?
Cc1ccc(C(=O)NCCc2cccc(Cl)c2)cc1[N+](=O)[O-] | 38* | 52% | -1% | + | -28% | ?
COc1ccc(NC(=O)c2cc(C(C)C)on2)cc1OC | 44* | 58% | 0% | 45* | -39% | 35%
Cc1ccc(C(=O)Nc2cc(C)nn2CCC#N)cc1 | 12 | 29% | -1% | -11 | -8% | 34%

Screens from PubChem.
